Hit rate of the full screen: of about 69,000 compounds, about 8,600 (12%) showed an effect of 50% or more. The list comes from a sample in which strong results are over-represented; it also holds similar structures and randomly drawn compounds.
test system: Plasmodium berghei; assay: Screen against P. berghei liver stage (PbLuc), transformed with Luciferase, at 10uM; type: functional, HepG2; details: tested at 10 uM

Q: With `Cc1cccc(C(=O)Nc2cccc3c2CCCC3)n1` as the compound, how does the INHIBITION read?
A: Its INHIBITION is -45.5%.

Q: Which INHIBITION does the source give for `CN(C)CCNC(=O)[C@H]1C[C@H]2CN(C(=O)NCc3ccccc3)C[C@@H]1O2` here?
A: Its INHIBITION is -0.27%.

Q: For `CC(C)c1noc(C(C)N2CCN(Cc3noc(C4CC4)n3)CC2)n1` (centres undefined), which INHIBITION is on record?
A: The INHIBITION was 27.6%.

Q: Which INHIBITION does the source give for `CC(=O)N(Cc1noc(C2CC2)n1)C1CCN(Cc2cccnc2)C1` (centres undefined) here?
A: The INHIBITION was 25.7%.

Q: How did the INHIBITION turn out when `Cc1c(CC(C#N)C(=O)Nc2cccc(O)c2)cnn1C` (centres undefined) was run?
A: The INHIBITION was 20.4%.

Q: With `CCOC(=O)CCN(Cc1cccnc1)C(=O)c1cc(Cl)c[nH]1` as the compound, how does the INHIBITION read?
A: Its INHIBITION is 57.5%.

Q: How did the INHIBITION turn out when `Cc1noc(C)c1CN1CCC(N(C)Cc2nnc(C3CC3)n2C)C1` (centres undefined) was run?
A: The INHIBITION was 19.2%.

Q: `COc1ccc(C(C)Nc2cnn(C)c(=O)c2Cl)cc1OC` (centres undefined) was tested. Which INHIBITION did it give?
A: Its INHIBITION is 68.9%.

Q: For `Cc1cc(NC(=O)CN2CCc3cncnc3C2)no1`, which INHIBITION is on record?
A: Its INHIBITION is 16.8%.

Q: Which INHIBITION does the source give for `CN(C)CCN1C(=O)CCCC12CCCN(C(=O)c1ccncc1)C2` (centres undefined) here?
A: Its INHIBITION is 5.68%.

Q: With `CN(C)C(C(=O)NC1(CO)CCCC1)c1ccc(F)cc1` (centres undefined) as the compound, how does the INHIBITION read?
A: Its INHIBITION is 31.3%.

Q: `NC(=O)CCC1CCCN(c2ccnc3cc(F)ccc23)C1` (centres undefined) was tested. Which INHIBITION did it give?
A: The INHIBITION was 79.3%.

Q: With `CC(C)c1nnc2n1CCN(C(C)c1nnc(-c3cccs3)o1)C2` (centres undefined) as the compound, how does the INHIBITION read?
A: The INHIBITION was 21.1%.

Q: With `O=C(c1cc(C2CC2)on1)N1C[C@H]2CC[C@](O)(c3ccccc3F)[C@H]2C1` as the compound, how does the INHIBITION read?
A: Its INHIBITION is 53.45%.

Q: How did the INHIBITION turn out when `Cc1nc(CN2CCCC(NCCOc3ccccc3C#N)C2)no1` (centres undefined) was run?
A: The INHIBITION was 44.1%.

Q: For `N#Cc1cnc(N2CCC3(CC2)OCCO3)nc1N`, which INHIBITION is on record?
A: The INHIBITION was 1.61%.

Q: For `CCCNC(=O)N1CCC(c2nnc(Cn3cccn3)n2C2CC2)CC1`, which INHIBITION is on record?
A: The INHIBITION was -50.7%.

Q: For `Cn1ncc2c1CCCC2NCc1cccc2c1OCCCO2` (centres undefined), which INHIBITION is on record?
A: Its INHIBITION is 50.3%.

Q: `CC(O)c1cn(Cc2ccccc2)nn1` (centres undefined) was tested. Which INHIBITION did it give?
A: Its INHIBITION is -1.84%.

Q: How did the INHIBITION turn out when `CN(C)CCN(C)C(=O)c1cn(CC2CCCCC2)nn1` was run?
A: The INHIBITION was -9.54%.

Q: With `CCCc1nc2c(c(C)c(C)n2Cc2ccccn2)c(N)c1CC` as the compound, how does the INHIBITION read?
A: Its INHIBITION is 68.1%.

Q: Which INHIBITION does the source give for `Cc1cc(F)cc(S(=O)(=O)Nc2ccn(CCCC#N)n2)c1` here?
A: The INHIBITION was 26%.

Q: Which INHIBITION does the source give for `CN(C)c1nc2c(c(NCc3nnc4n3CCCCC4)n1)CCNC2` here?
A: Its INHIBITION is 5.78%.

Q: How did the INHIBITION turn out when `Cc1cnc(C(=O)N2C[C@H]3CN(Cc4nccs4)C[C@H]3C2)cn1` was run?
A: Its INHIBITION is 81.5%.

Q: Which INHIBITION does the source give for `COc1cc(C(=O)N2CCCS2(=O)=O)cc(Cl)c1OC` here?
A: Its INHIBITION is 21.1%.

Q: For `Cn1ncc2c(=O)[nH]c(CN3CCCC3c3ccccc3Cl)nc21` (centres undefined), which INHIBITION is on record?
A: The INHIBITION was -19.6%.

Q: How did the INHIBITION turn out when `CC(C)CN1CCN(C(=O)c2ccncc2F)Cc2cccnc21` was run?
A: The INHIBITION was -18.4%.

Q: For `CC(C)Oc1ccc(CN2CCCC(N3CCOCC3)C2)cc1CO` (centres undefined), which INHIBITION is on record?
A: Its INHIBITION is 82.9%.

Q: `COc1ccccc1OCCC(=O)N1CCCC1Cn1cccn1` (centres undefined) was tested. Which INHIBITION did it give?
A: The INHIBITION was 33.3%.

Q: For `Cc1nc(Nc2cnccn2)cc(C2CCN(c3ncccn3)C2)n1` (centres undefined), which INHIBITION is on record?
A: Its INHIBITION is -17.7%.

Q: With `CCn1ccnc1CN1CCN(Cc2cnc(C)cn2)CC1C` (centres undefined) as the compound, how does the INHIBITION read?
A: Its INHIBITION is 13.2%.

Q: `Cn1ccnc1C(=O)NCc1cnc2n1CCN(CC1CC1)CC2` was tested. Which INHIBITION did it give?
A: Its INHIBITION is -24.1%.

Q: How did the INHIBITION turn out when `CC(C)N1CCCC1c1csc(N)n1` (centres undefined) was run?
A: Its INHIBITION is 16.8%.

Q: `Cc1nc(Nc2nncs2)cc(C2CNC2)n1` was tested. Which INHIBITION did it give?
A: Its INHIBITION is 12.75%.

Q: For `CCC(NC(=O)C1CCN(S(C)(=O)=O)CC1)c1ccc(OC)cc1` (centres undefined), which INHIBITION is on record?
A: Its INHIBITION is 73.6%.

Q: With `COc1ccccc1C1(CNC(=O)NCc2noc(C)n2)CC1` as the compound, how does the INHIBITION read?
A: The INHIBITION was 4.66%.

Q: Which INHIBITION does the source give for `CC(=O)Nc1nc(CS(=O)(=O)Cc2ccccc2)cs1` here?
A: The INHIBITION was 55.4%.

Q: Which INHIBITION does the source give for `CO[C@H]1CO[C@@]2(CCCN(C(=O)N(C)C)C2)C1` here?
A: The INHIBITION was 35.8%.

Q: With `O=C(c1cn(-c2ccc(F)cc2)nn1)N1CCCC(n2cccn2)C1` (centres undefined) as the compound, how does the INHIBITION read?
A: The INHIBITION was -73.2%.

Q: `N#Cc1ccc(N2CCCC3(CCN(c4cncnc4)C3=O)C2)nc1` (centres undefined) was tested. Which INHIBITION did it give?
A: Its INHIBITION is 65.7%.

Q: With `Nc1nc(N)c2c(n1)OC1(CCN(C(=O)CC3CCCNC3)CC1)C2` (centres undefined) as the compound, how does the INHIBITION read?
A: Its INHIBITION is 27.1%.

Q: How did the INHIBITION turn out when `O=C(COC1CCCCC1)N1CCCC(n2ccnc2)C1` (centres undefined) was run?
A: The INHIBITION was -29.8%.

Q: For `O=C(c1ccc(COc2ccc(Cl)cc2)o1)N1N=CCC1(O)C(F)(F)F` (centres undefined), which INHIBITION is on record?
A: The INHIBITION was 89.3%.

Q: `Cc1cc(CN2CCC(N(C)Cc3noc(C4CC4)n3)C2)on1` (centres undefined) was tested. Which INHIBITION did it give?
A: Its INHIBITION is 19.5%.

Q: With `Cc1csc(N2CCN(C(=O)CCCNc3ncccn3)CC2)n1` as the compound, how does the INHIBITION read?
A: Its INHIBITION is 26.4%.

Q: How did the INHIBITION turn out when `Cn1cc(CN2CCCC(CCc3ccc(F)c(F)c3)C2)cn1` (centres undefined) was run?
A: The INHIBITION was 38.6%.

Q: Which INHIBITION does the source give for `CNc1nc(C)c(C(=O)NCC(C)(C)N2CCCCC2)s1` here?
A: The INHIBITION was -34.6%.

Q: With `CC(=O)NCCCNC(=O)Nc1ccccc1-n1nc(C)cc1C` as the compound, how does the INHIBITION read?
A: Its INHIBITION is 9.06%.

Q: For `CCOc1ccc(C(=O)N2C[C@@H]3CC[C@H]2CN(C)C3)cc1OCC`, which INHIBITION is on record?
A: Its INHIBITION is 28%.

Q: Which INHIBITION does the source give for `Cc1cc(CC(=O)NC2CCCN(c3ccccc3Cl)C2=O)n[nH]1` (centres undefined) here?
A: Its INHIBITION is 8.44%.

Q: How did the INHIBITION turn out when `CN(Cc1nnc(C2CC2)n1C)C1CCN(CCc2cnn(C)c2)C1` (centres undefined) was run?
A: Its INHIBITION is 7.08%.

Q: With `Cc1nn(C)c(C)c1CCn1cncc1-c1ccc2c(c1)CC(C)N2C` (centres undefined) as the compound, how does the INHIBITION read?
A: The INHIBITION was 22.8%.

Q: For `CCc1nc(C2CCCN2Cc2nnc(C3CCC3)o2)no1` (centres undefined), which INHIBITION is on record?
A: The INHIBITION was 41.65%.

Q: Which INHIBITION does the source give for `COCC(=O)N1CCOCC2(CCN(Cc3cccs3)C2)C1` (centres undefined) here?
A: The INHIBITION was -13.2%.

Q: With `CCCn1nc2c(cc1=O)CN(CC(=O)Nc1nnc(C)s1)CC2` as the compound, how does the INHIBITION read?
A: The INHIBITION was 26.3%.

Q: With `Cc1cccc(NC2CCN(C(=O)Nc3cc(F)ccc3F)CC2)n1` as the compound, how does the INHIBITION read?
A: Its INHIBITION is -7.35%.

Q: With `CCS(=O)(=O)Nc1cnn(Cc2cccc(C)c2)c1` as the compound, how does the INHIBITION read?
A: Its INHIBITION is -2.64%.

Q: `Cc1ccc(CN2CCc3onc(COc4cccnc4)c3C2)s1` was tested. Which INHIBITION did it give?
A: Its INHIBITION is 27.6%.

Q: Which INHIBITION does the source give for `Cc1cccc(NC2CCN(C(=O)Nc3cc(C)on3)CC2)n1` here?
A: Its INHIBITION is 37.2%.

Q: Which INHIBITION does the source give for `O=C(CSc1nnc(N2CCOCC2)s1)NCc1cccs1` here?
A: Its INHIBITION is -21.5%.

Q: For `COCC1c2c(cnn2C)CCN1C(=O)c1cc(C)on1` (centres undefined), which INHIBITION is on record?
A: Its INHIBITION is 38.5%.

Q: How did the INHIBITION turn out when `O=C1NC[C@H]2CN(Cc3ccccn3)CCN12` was run?
A: The INHIBITION was -17.2%.

Q: With `COc1ccccc1OCCN(C)Cc1c(C2CC2)[nH]c2ncccc12` as the compound, how does the INHIBITION read?
A: Its INHIBITION is 10.7%.

Q: How did the INHIBITION turn out when `COc1cccc(Cn2ncnc2CCSC)c1` was run?
A: The INHIBITION was -32.9%.

Q: How did the INHIBITION turn out when `O=S(=O)(NC1CCCOC1)c1ccc(C(F)(F)F)nc1` (centres undefined) was run?
A: The INHIBITION was 30%.

Q: Which INHIBITION does the source give for `CC(C)NC(=O)N1C[C@@H]2C[C@H](C(=O)NCc3ccccc3)[C@H](C1)O2` here?
A: Its INHIBITION is 18.2%.

Q: How did the INHIBITION turn out when `O=C(Cc1ccccn1)N1CCc2ncnc(N3CCCC3)c2CC1` was run?
A: Its INHIBITION is -10.3%.

Q: With `CC(C)CC(=O)N1CC[C@H]2N(C)CC[C@@]2(C(=O)Nc2ccccc2)CC1` as the compound, how does the INHIBITION read?
A: The INHIBITION was 42.5%.

Q: For `O=C1C[C@H]2[C@@H](CCN2C(=O)Cc2cccs2)N1CC1CC1`, which INHIBITION is on record?
A: Its INHIBITION is -38.1%.
